“And” between values parts separate entries of the source, which are not always exact repeats. Identical values can stand only once. Screen size: about 16,000 compounds; about 2,600 (16%) were called active. Roughly 20% stayed inconclusive and do not appear here. The call rests on the fitted dose curve; in most records, active means well fitted curve in the direction sought with a large enough effect; inconclusive means small, poorly fitted or top-dose-only effect, or effect the other way; inactive means no such curve, though single readings can be large or run the other way. The list is a sample of the results.
The molecules below were run against Cytochrome P450 2D6 (Homo sapiens) (UniProt P10635) (assay: Cytochrome panel assay with activity outcomes). Conditions: recombinant CYP, pro-luciferin dealkylation, luminescence, p450-cyp2d6; series mostly up to 57.1 µM; activity, negative = inhibition: at the top concentration.
Chain of Cytochrome P450 2D6 (Homo sapiens) (P10635 whole entry, looked up): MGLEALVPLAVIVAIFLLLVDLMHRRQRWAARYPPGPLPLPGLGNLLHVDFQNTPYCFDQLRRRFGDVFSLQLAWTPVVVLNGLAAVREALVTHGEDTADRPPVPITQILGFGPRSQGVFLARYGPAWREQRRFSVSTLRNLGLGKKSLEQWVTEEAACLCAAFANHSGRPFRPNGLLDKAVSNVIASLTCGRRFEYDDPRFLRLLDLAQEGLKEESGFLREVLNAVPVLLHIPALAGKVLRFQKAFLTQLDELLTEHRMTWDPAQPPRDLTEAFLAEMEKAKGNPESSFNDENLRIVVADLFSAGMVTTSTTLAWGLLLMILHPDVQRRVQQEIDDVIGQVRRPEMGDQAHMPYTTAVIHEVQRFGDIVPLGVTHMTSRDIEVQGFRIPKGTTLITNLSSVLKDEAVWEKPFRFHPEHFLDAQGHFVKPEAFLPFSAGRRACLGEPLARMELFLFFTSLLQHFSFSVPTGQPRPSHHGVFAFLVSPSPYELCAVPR
On the % scale 0 is the no-effect control and ±100 the full control effect.

activity, negative = inhibition, inactive:
FC(F)(F)c1nnc2c(Sc3ccccc3)nc3ccc(Cl)cc3n12 7.73%, COc1ccc(Oc2ncc3nc(-c4cccs4)c(=O)n(C)c3n2)cc1 -1.75%, O=C(O)c1nnsc1-c1csnn1 -6.92% [at 11.4 µM], CCOC(=O)c1nnn(-c2nonc2N)c1-c1ccc(C)cc1 1.09%, OC[C@@H](O)CN1CCN(c2ccccc2)CC1 -10.7% [at 25.6 µM], COc1ccc(NC(=O)c2cc(C(C)C)on2)cc1OC -22.8%, N#CCCn1c(=O)c(-c2cc(F)cc(F)c2)nc2cnc(N3CCOCC3)nc21 6.46%, CN1CCN(c2ncc3nc(-c4cc(F)cc(F)c4)c(=O)n(C4CC4)c3n2)CC1 -3.22%, O=C1Nc2ccc(F)cc2C12SCCS2 -4.91%, CN1CCN(c2ccnc(-c3ccc(N(C)C)cc3)n2)CC1 -12.6%, Cc1noc(C)c1-c1cncnc1NCCN1CCOCC1 -18.3%, O=c1cnc2cnc(N3CCOCC3)nc2n1Cc1ccc(F)cc1 -9.25%, OC[C@@H]1O[C@@H](n2cnc3cncnc32)[C@@H](O)[C@H]1O -2.03%, Cc1cc(NC(=O)C2CCCC2)n(-c2nc3ccccc3[nH]2)n1 -10.9%, COc1ccc(-c2csc(NC(=O)CCn3cnc4ccccc4c3=O)n2)cc1OC -11.6%, CC1CCCC(n2c(=S)[nH]c3ccccc3c2=O)C1C (stereo not given) -26.2%, O=C(O)c1ccccc1N/N=C\c1ccnc2ccccc12 -29.2%, CCN(CC)S(=O)(=O)c1cccc(C(=O)N[C@H](C(=O)OCC(=O)NC(=O)NC)C(C)C)c1 10.5%, COc1ccc(OC)c(Nc2nc(-c3cccc([N+](=O)[O-])c3)nc3ccccc23)c1 5.17%, CCOC(=O)c1[nH]c(C(=O)O)c(CCC(=O)OC)c1C 1.16%, C=CC[C@@H]1C=C[C@H](ON=C(C)C)[C@H](CO)O1 9.56% [at 11.4 µM], CCN1C(=O)[C@@H]2[C@H]3C(=CC[C@@H]2C1=O)C1(OCCCO1)[C@H]1O[C@@H]1[C@H]3O -15.6% [at 11.4 µM], O=C(c1cccc(F)c1)N1CCC2(CC1)CN(c1cccc(-c3ccccc3)c1)C2 0.562%, Cc1cccn2c(=O)c(/C=N/O)c(N3CCCC3)nc12 -6.64%, CC1=C(C(N)=O)C(c2ccccc2)n2nc(-c3ccncc3)nc2N1 (stereo not given) -1.99%, O=c1cnc2cnc(Oc3ccccc3)nc2n1CCc1ccccc1 -4.72%, Fc1ccc(-c2csc(N3CCC(c4ccccc4)C3)n2)cc1 (stereo not given) -23.2%, N#CC(=C1CCCC1)c1nc(-c2ccccc2)cs1 -2.08%, O=C(Nc1cc2ccccc2oc1=O)C1CCCCC1 -12.9%, Clc1ncccc1-c1nc2ccccc2n1Cc1ccccc1 -16.7%, COC(=O)C/C=C\[C@@H](C)[C@@H](/C=N\O[C@@H](C)c1cn([C@H]2COC[C@H]2O)nn1)NS(=O)(=O)c1ccc(C)cc1 5.15% [at 11.4 µM], CCOC(=O)c1c(NC(=O)/C=C/c2ccc3c(c2)OCO3)sc(C)c1CC -4.86%, O=C1C[C@@H](O)[C@@H](O)[C@H]2[C@@H]3C(=O)N(C[C@@H]4CCCO4)C(=O)[C@@H]3CC[C@H]12 4.56% [at 11.4 µM] and 6.17% [at 11.4 µM], CC(C)c1ccc(N2C(=O)CC(Sc3nc4ccccc4o3)C2=O)cc1 (stereo not given) -3.25%, Cc1ccc(NC(=O)N(Cc2ccco2)C(C)c2ccco2)cc1C (stereo not given) -5.98%, Cc1cc2nc3[nH]c4c(Cl)cc(Cl)cc4c3nc2cc1C 4.24% [at 11.4 µM], CCCc1nnc(NC(=O)CCC(=O)NCc2ccccc2OC)s1 -11%, COc1ccc(/C=C(/C(=O)Nc2ccccc2C(=O)NC(C)C)c2ccccc2)cc1 -25.8%, CCn1c(SCc2ccc(C#N)cc2)nnc1-c1ccc(S(=O)(=O)N2CCCCC2)cc1 7.38%, COCCNC(=O)c1cn(Cc2c(F)cccc2Cl)nn1 11.7%, NCCCCN 0.962%, CC1=C(C)/C(=N\OC(=O)/C=C/c2ccccc2)C=CC1=O -17.9%, O=C(c1cc(C(F)(F)F)cc(C(F)(F)F)c1)N1CCC[C@@]2(CCN(c3ccncc3)C2)C1 -8.86%, CN1CCN(/C=N/C2=C(C#N)C(c3ccccc3)C3=C(CC(C)(C)CC3=O)O2)CC1 (stereo not given) 5.01%, COc1ncc2nc(C)c(=O)n(-c3ccccc3)c2n1 -4.68%, Cc1cc(C)c2nc3c(c([C@H](O)[C@@H]4CCCCN4)c2c1)CC/C3=C/c1ccc(Cl)cc1 0.19% [at 11.4 µM], Cc1ccc(C(OC(=O)c2ccco2)C(=O)NC2CCCCC2)cc1 (stereo not given) -14.1%, CCOc1ccc(C2=[N+]([O-])C(C)(C)N(O)C2(C)C)cc1 -0.754%, Oc1cc(O)c2c(c1)O[C@@H](c1ccc(O)c(O)c1)[C@H](O[C@@]1(c3cc(O)c(O)c(O)c3)Oc3cc(O)cc(O)c3[C@H](O)[C@@H]1O)C2 -0.664% [at 11.4 µM], O=c1[nH]n(-c2cccc3cccnc23)c(=O)c2ccccc12 5.11%, O=c1c(-c2ccc(F)cc2)nc2cnc(N3CCOCC3)nc2n1C1CC1 2.33%, COc1ccc(-c2cc(C(=O)Nc3cc(OC)c(OC)c(OC)c3)no2)cc1OC -1.21%, O=C(/C=C/c1ccc(Cl)cc1)NCCSc1ccccc1 -28.5%, CCSc1nc2c(c(=O)[nH]1)C(c1ccccn1)C1=C(CC(C)(C)CC1=O)N2 (stereo not given) 17%, CCOc1ccc(N(C(C)C(=O)NC(C)CC)S(C)(=O)=O)cc1 (stereo not given) -68.4%, COc1cccc(Nc2ncc3nc(-c4cccs4)c(=O)n(Cc4cccs4)c3n2)c1 6.03%, COC(=O)c1ccc(OCC2c3cc(OC)c(OC)cc3CCN2C(=O)C2CC2)cc1 (stereo not given) -12.4%, COc1ccc(-n2c(=O)c(-c3ccccc3)nc3cnc(N4CCNCC4)nc32)cc1 -3.98%, O=C(NCc1cccnc1)c1sc2cc(Cl)ccc2c1Cl -81.1%, O=C(CSc1nc2ccccc2s1)N1c2ccccc2Sc2ccccc21 3.68%, O[C@@H](COc1cccc2ccccc12)CN1CCOCC1 -5.64% [at 11.4 µM], COC(=O)C/C=C\[C@@H](C)[C@@H](/C=N\OC[C@@H]1O[C@H](c2ccccc2)C=C[C@@H]1Oc1ccc(OC)cc1)NS(=O)(=O)c1ccc(C)cc1 -14% [at 11.4 µM], Cc1cc(CSc2ccccc2)ccc1NC(=O)COc1ccccc1 -20.7%, COc1cc2c(cc1OC)C(C(=O)Nc1cccc(C)n1)C(c1cccnc1)N(C)C2=O (stereo not given) -18.4%, COc1ccc(-c2nc3cnc(N4CCN(C)CC4)nc3n(Cc3ccc(F)cc3)c2=O)cc1 -1.05%, COc1ccc(OCc2nnc(SCC(=O)N3c4ccccc4Sc4ccc(Cl)cc43)o2)cc1 14.4%, Cc1cc(O)c(C(C)C)cc1NC(=O)Nc1cccc2ccccc12 -5.76% [at 11.4 µM], Cn1ncc(C#N)c1/N=C/N1CCCCCC1 3.27%, N[C@H](C(=O)O)[C@H](O)C(=O)O 7.74%, Cc1cc2[nH]c(=O)c3ccccc3n2n1 -11.2%, CCOC(=O)c1ccc(S(=O)(=O)N2CCN(C)CC2)cc1 -57.8%, CSc1nncc(/C(C)=N\Nc2ccccc2)n1 -6.12%, CCCn1c(C)nc2c(c1=O)c1nc3ccccc3nc1n2CCC1=CCCCC1 -23.2%, CCN(CC)C(=O)c1cc2cc([N+](=O)[O-])ccc2s1 -21.9%, O=C(NCc1ccccc1)c1ccc(Cl)cc1[N+](=O)[O-] -27.1%, O=C(O)C1(Nc2ccc(Cl)cc2)CCCC1 7.94% [at 11.4 µM], O=[N+]([O-])c1ccc(N2CCCC2)cc1NCc1ccccc1 2.63%, C[C@H]1[C@@H](O)[C@@H](C)\C=C/C=C\C=C/C=C\C=C/C=C\C=C/[C@@H](O[C@H]2O[C@@H](C)[C@@H](O)[C@@H](N)[C@@H]2O)C[C@@H]2O[C@](O)(C[C@@H](O)C[C@@H](O)[C@@H](O)CC[C@@H](O)C[C@@H](O)CC(=O)O[C@H]1C)C[C@@H](O)[C@H]2C(=O)O (stereo in doubt) 0.587% [at 25.6 µM]

AC50, inactive:
COC(=O)[C@@]1(Cc2ccc(OC)cc2)[C@H]2c3cc(C(=O)N4CCCC4)n(CCc4c[nH]c5ccc(O)cc45)c3C[C@H]2CN1C(=O)c1ccccc1, CCCCN(C(=O)NC(=O)Nc1ccccc1OCC)S(C)(=O)=O

AC50, active:
COC(=O)N1CCC[C@@]2(CCN(C(=O)Nc3cccc(F)c3)C2)C1 10 µM, CCOc1c(Cl)cc(C(=O)Nc2ccccc2-c2ccccc2)cc1Cl 0.0126 µM, CC1(C)CO[C@H](CC(=O)O)CN1 0.00631 µM, CN(C)C(=O)c1ccc(-n2nc(C(F)(F)F)c3c2CCCC3)cc1 8.91 µM, O=C1CCCC2=C1C(c1ccc(Cl)cc1)C1C(=O)c3ccccc3C1=N2 (stereo not given) 25.1 µM, CC(C)c1nc2ccccn2c1NC1CCCCC1 3.16 µM, Cn1cccc1C(=O)N1CCC2(CCCN(Cc3ccncc3)C2)CC1 7.94 µM, COc1ccccc1-c1cc(NCc2ccccc2)ncn1 20 µM, Clc1ccccc1OCCCCN1CCCC1 11.2 µM, CN(C)CC[C@H](c1ccc(Cl)cc1)c1ccccn1 31.6 µM, CN1CCN2c3ncccc3Cc3ccccc3C2C1 (stereo not given) 0.501 µM, S=C1N[C@H](c2ccccc2)N[C@H](c2ccccc2)S1 3.98 µM, CN(C)c1ccc(-c2nc(N3CCNCC3)c3ccccc3n2)cc1 12.6 µM, CC(=O)OC[C@H]1O[C@@H](O/N=C(\C)CCN2CCc3nc(-c4ccccc4)c(-c4ccccc4)cc3C2)[C@H](OC(C)=O)[C@@H](OC(C)=O)[C@H]1OC(C)=O 3.16 µM, CCCCCC1=C2CNC(Cc3ccccc3)(C(=O)OC)C=C2C(C)C1=O (stereo not given) 12.6 µM, CN1CCC(=C2c3ccccc3Sc3ccccc32)CC1 3.98 µM, COc1ccc(CCN2C(=O)C(Oc3ccccc3C)C2c2ccc3c(c2)OCO3)cc1OC (stereo not given) 14.1 µM, CS(=O)(=O)N(CC(=O)Nc1cccc(F)c1)c1cccc([N+](=O)[O-])c1 0.631 µM, CCCCCn1c(CN2CCN(c3cc(Cl)ccc3C)CC2)nc2c1c(=O)[nH]c(=O)n2C 8.91 µM, c1ccc2sc(NC3=NCN(C4CCCCCC4)CN3)nc2c1 1 µM

— PubChem BioAssay AID1851 (National Center for Advancing Translational Sciences (NCATS), 2009)
